Source: PubChem BioAssay AID1159580 (chemical genetic matrix, 2015)
“And” between values parts separate entries of the source, which are not always exact repeats. Equal entries are not always repeated. In all, about 5,500 compounds went through this assay and about 2,000 (36%) were called active. Inconclusive results (about 18%) are left out. Cut-off read from the data, not from the text of the source: active = normalized growth mostly below about 0.91 (no sharp cut-off); inconclusive = no clear call, values can overlap the other calls; inactive = mostly above about 0.92. This is one part of the list.

Experiment: chemical genetic growth profiling, strain panel (AID 1159580);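 note: tested at 20 µM; growth read once vehicle control cultures reached saturation at 30 °C; 1 = growth at the plate median or of vehicle wells; lower values mean less growth of the strain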
Settings: S. cerevisiae deletion strains, growth OD

Measured: normalized growth

C=C1CC[C@H](O)C/C1=C/C=C1\CCC[C@]2(C)C([C@H](C)/C=C/[C@H](C)C(C)C)CC[C@@H]12 (stereo not given in full)
inactive: locus YAL013W, strain DEP1, hits give low values 0.977 | locus YAL021C, strain ccr4, hits give low values 1.05 | locus YAL026C, strain drs2, hits give low values 1 | locus YAL030W, strain snc1, hits give low values 1.02 | locus YBL061C, strain skt5, hits give low values 1.02 | locus YBR009C, strain hhf1, hits give low values 0.991 | locus YBR021W, strain FUR4, hits give low values 1.04 | locus YBR023C, strain chs3, hits give low values 0.998 | locus YBR171W, strain sec66, hits give low values 1.01 | locus YBR229C, strain ROT2, hits give low values 0.944 | locus YBR231C, strain swc5, hits give low values 0.995 | locus YBR279W, strain paf1, hits give low values 1.01 | locus YCL011C, strain gbp2, hits give low values 1.02 | locus YCL016C, strain dcc1, hits give low values 0.995 | locus YCL029C, strain bik1, hits give low values 0.968 | locus YCL069W, strain vba3, hits give low values 1.01 | locus YCR088W, strain abp1, hits give low values 1.03 | locus YDL005C, strain med2, hits give low values 1 | locus YDL035C, strain GPR1, hits give low values 0.929 | locus YDL040C, strain nat1, hits give low values 1.02 | locus YDL074C, strain BRE1, hits give low values 0.961 | locus YDL101C, strain DUN1, hits give low values 0.976 | locus YDL185W, strain tfp1, hits give low values 0.981 | locus YDL192W, strain arf1, hits give low values 0.976 | locus YDR001C, strain nth1, hits give low values 1.03 | locus YDR069C, strain doa4, hits give low values 1.03 | locus YDR101C, strain arx1, hits give low values 0.948 | locus YDR137W, strain rgp1, hits give low values 0.939 | locus YDR150W, strain NUM1, hits give low values 0.977 | locus YDR159W, strain sac3, hits give low values 1.02 | locus YDR162C, strain NBP2, hits give low values 0.863 | locus YDR195W, strain ref2 1.03 | locus YDR297W, strain sur2, hits give low values 1.01 | locus YDR318W, strain mcm21, hits give low values 0.98 | locus YDR334W, strain swr1, hits give low values 1.03 | locus YDR335W, strain msn5, hits give low values 1.03 | locus YDR388W, hits give low values 0.977 | locus YDR392W, strain spt3, hits give low values 0.911 | locus YDR502C, strain sam2, hits give low values 0.998 | locus YEL003W, strain gim4, hits give low values 1.03 | locus YEL037C, strain rad23, hits give low values 1.01 | locus YEL061C, strain CIN8 (second series), hits give low values 1.03 | locus YEL061C, strain CIN8, hits give low values 0.982 | locus YER015W, strain faa2, hits give low values 1.01 | locus YER016W, strain bim1, hits give low values 1.02 | locus YER110C, hits give low values 0.977 | locus YER111C, strain swi4, hits give low values 0.996 | locus YER155C, strain BEM2 (second series), hits give low values 1.06 | locus YER155C, strain BEM2, hits give low values 0.997 | locus YER167W, strain BCK2, hits give low values 0.999 | locus YFR010W, strain ubp6, hits give low values 1.02 | locus YGL078C, strain dbp3, hits give low values 0.972 | locus YGL086W, strain mad1, hits give low values 0.958 | locus YGL167C, strain pmr1, hits give low values 1.03 | locus YGL173C, strain kem1, hits give low values 1.04 | locus YGL227W, strain vid30, hits give low values 1.01 | locus YGL240W, strain doc1, hits give low values 1.03 | locus YGL248W, strain PDE1, hits give low values 0.978 | locus YGL253W, strain hxk2, hits give low values 0.989 | locus YGR078C, strain PAC10, hits give low values 0.974 | locus YGR135W, strain pre9, hits give low values 1.03 | locus YGR252W, strain gcn5, hits give low values 1.08 | locus YHR013C, strain ard1, hits give low values 1.07 | locus YHR027C, strain rpn1, hits give low values 1.03 | locus YHR030C, strain SLT2, hits give low values 0.998 and 0.979 | locus YHR079C, strain IRE1 (second series), hits give low values 0.964 | locus YHR079C, strain IRE1, hits give low values 0.997 | locus YHR094C, strain hxt1, hits give low values 0.978 | locus YHR129C, strain ARP1, hits give low values 0.988 | locus YHR142W, strain chs7, hits give low values 1 | locus YHR200W, strain rpn10, hits give low values 0.981 | locus YIL066C, strain RNR3, hits give low values 0.968 | locus YIL073C, strain SPO22, hits give low values 0.994 | locus YIL125W, strain kgd1, hits give low values 0.98 | locus YIR030C, strain dcg1, hits give low values 0.984 | locus YJL092W, strain hpr5, hits give low values 1.02 | locus YJL095W, strain BCK1 (second series), hits give low values 1.02 | locus YJL095W, strain BCK1, hits give low values 0.959 and 1 | locus YJL115W, strain asf1, hits give low values 1.02 | locus YJL129C, strain trk1, hits give low values 1.02 | locus YJL134W, strain LCB3, hits give low values 0.982 | locus YJL154C, strain vps35, hits give low values 1.03 | locus YJL164C, strain tpk1, hits give low values 1.01 | locus YJL166W, strain qcr8, hits give low values 1 | locus YJL168C, strain set2, hits give low values 0.991 | locus YJL187C, strain SWE1 (second series), hits give low values 0.965 | locus YJR043C, strain POL32, hits give low values 0.956 | locus YJR066W, strain TOR1, hits give low values 0.891 | locus YJR075W, strain HOC1, hits give low values 0.979 | locus YKL009W, strain mrt4, hits give low values 0.935 | locus YKL068W, hits give low values 0.994 | locus YKL085W, strain MDH1 (second series), hits give low values 0.993 | locus YKL085W, strain MDH1, hits give low values 0.993 | locus YKL160W, strain elf1, hits give low values 1.01 | locus YKR001C, strain vps1, hits give low values 0.949 | locus YKR026C, strain gcn3, hits give low values 1.02 | locus YKR091W, strain srl3, hits give low values 1.01 | locus YLL001W, strain dnm1, hits give low values 1.02 | locus YLL026W, hits give low values 1.01 | locus YLL041C, strain sdh2, hits give low values 1.03 | locus YLR027C, strain aat2, hits give low values 1.01 | locus YLR039C, strain RIC1, hits give low values 0.777 | locus YLR058C, strain SHM2, hits give low values 0.978 | locus YLR102C, strain apc9, hits give low values 0.991 | locus YLR113W, strain HOG1, hits give low values 1.02 | locus YLR221C, strain rsa3, hits give low values 1.02 | locus YLR258W, strain gsy2, hits give low values 1.01 | locus YLR262C, strain YPT6 (second series), hits give low values 0.907 | locus YLR262C, strain YPT6, hits give low values 0.758 | locus YLR268W, strain sec22, hits give low values 0.937 | locus YLR320W, strain mms22, hits give low values 0.987 | locus YLR330W, strain CHS5, hits give low values 0.984 | locus YLR342W, strain FKS1 (second series), hits give low values 0.991 | locus YLR342W, strain FKS1, hits give low values 1.01 | locus YLR357W, strain rsc2, hits give low values 1.05 | locus YLR370C, strain arc18, hits give low values 1.04 | locus YLR371W, strain rom2, hits give low values 1.01 | locus YLR384C, strain iki3, hits give low values 1.02 | locus YLR418C, strain cdc73, hits give low values 0.985 | locus YML016C, strain PPZ1, hits give low values 0.984 | locus YML032C, strain rad52, hits give low values 0.979 | locus YML120C, strain ndi1, hits give low values 1.03 | locus YML124C, strain tub3, hits give low values 0.985 | locus YMR058W, strain fet3, hits give low values 1 | locus YMR078C, strain ctf18, hits give low values 0.984 | locus YMR125W, strain sto1, hits give low values 1.02 | locus YMR129W, hits give low values 1.02 | locus YMR205C, strain PFK2, hits give low values 1.02 | locus YMR223W, strain ubp8, hits give low values 1.01 | locus YMR231W, strain pep5, hits give low values 1 | locus YMR263W, strain SAP30, hits give low values 0.976 | locus YMR307W, strain GAS1, hits give low values 0.923 | locus YNL067W, strain RPL9B, hits give low values 0.982 | locus YNL071W, strain lat1, hits give low values 0.983 | locus YNL183C, strain NPR1, hits give low values 0.98 | locus YNL209W, strain ssb2, hits give low values 1.01 | locus YNL233W, strain BNI4, hits give low values 0.993 | locus YNL248C, strain rpa49, hits give low values 1.02 | locus YNL250W, strain rad50, hits give low values 0.993 | locus YNL271C, strain bni1, hits give low values 0.967 | locus YNL298W, strain CLA4, hits give low values 0.969 | locus YNL307C, strain MCK1, hits give low values 0.989 | locus YNL322C, strain KRE1 (second series), hits give low values 1.03 | locus YNL322C, strain KRE1, hits give low values 0.999 | locus YNR049C, strain mso1, hits give low values 1.02 | locus YNR052C, strain pop2, hits give low values 0.981 | locus YOL006C, strain TOP1, hits give low values 0.967 | locus YOL012C, strain htz1 1.45 | locus YOL147C, strain pex11, hits give low values 0.993 | locus YOR001W, strain rrp6, hits give low values 1 | locus YOR061W, strain CKA2, hits give low values 0.953 | locus YOR069W, strain VPS5, hits give low values 0.98 | locus YOR070C, strain gyp1, hits give low values 1.01 | locus YOR080W, strain dia2, hits give low values 1.01 | locus YOR083W, strain WHI5, hits give low values 0.985 | locus YOR106W, strain vam3, hits give low values 1.04 | locus YOR136W, strain idh2, hits give low values 0.981 | locus YOR144C, strain elg1, hits give low values 0.989 | locus YOR184W, strain ser1, hits give low values 0.939 | locus YOR231W, strain MKK1, hits give low values 1.02 | locus YOR265W, strain rbl2, hits give low values 1.01 | locus YOR270C, strain vph1, hits give low values 0.873 | locus YOR290C, strain snf2, hits give low values 1.02 | locus YOR316C, strain cot1, hits give low values 0.978 | locus YPL051W, strain arl3, hits give low values 1.01 | locus YPL055C, strain LGE1, hits give low values 1.01 | locus YPL078C, strain atp4, hits give low values 1.01 | locus YPL106C, strain sse1, hits give low values 1.09 | locus YPL240C, strain hsp82, hits give low values 1.01 | locus YPL256C, strain CLN2, hits give low values 1.01 | locus YPR119W, strain clb2, hits give low values 0.982 | locus YPR141C, strain kar3, hits give low values 0.981 | locus YPR163C, strain tif3, hits give low values 0.992 | locus YPR167C, strain met16, hits give low values 0.985 | strain wtn01, hits give low values 0.981
